Six1-Eya2 inh: inhibitors of human Six1/Eya2 interaction; AID 651725; AlphaScreen GST-Six1/His-Eya2 binding, biochemical; active compounds read low; actives 0.56% (n = 360,000); Q15475+O00167; activity change, % (no concentration beside the values); in the data active = activity change below about -65%; inconclusive = mostly about -30% to -63%
Target sequence (O00167 whole entry, looked up): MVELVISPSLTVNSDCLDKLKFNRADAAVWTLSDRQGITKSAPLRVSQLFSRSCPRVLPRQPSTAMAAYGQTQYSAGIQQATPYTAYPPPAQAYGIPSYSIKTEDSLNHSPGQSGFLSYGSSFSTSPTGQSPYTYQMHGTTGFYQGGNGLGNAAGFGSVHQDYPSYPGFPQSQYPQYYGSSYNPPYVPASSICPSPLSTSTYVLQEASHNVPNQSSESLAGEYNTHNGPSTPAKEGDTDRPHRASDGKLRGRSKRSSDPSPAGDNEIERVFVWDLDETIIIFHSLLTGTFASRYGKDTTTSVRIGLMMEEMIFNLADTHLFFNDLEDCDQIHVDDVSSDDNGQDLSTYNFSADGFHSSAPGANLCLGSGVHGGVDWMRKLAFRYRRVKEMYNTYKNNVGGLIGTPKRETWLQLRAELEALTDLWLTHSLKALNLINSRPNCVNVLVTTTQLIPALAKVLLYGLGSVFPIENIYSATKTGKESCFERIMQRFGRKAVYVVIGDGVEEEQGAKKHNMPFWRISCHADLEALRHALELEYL
Target sequence (Q15475 whole entry, looked up): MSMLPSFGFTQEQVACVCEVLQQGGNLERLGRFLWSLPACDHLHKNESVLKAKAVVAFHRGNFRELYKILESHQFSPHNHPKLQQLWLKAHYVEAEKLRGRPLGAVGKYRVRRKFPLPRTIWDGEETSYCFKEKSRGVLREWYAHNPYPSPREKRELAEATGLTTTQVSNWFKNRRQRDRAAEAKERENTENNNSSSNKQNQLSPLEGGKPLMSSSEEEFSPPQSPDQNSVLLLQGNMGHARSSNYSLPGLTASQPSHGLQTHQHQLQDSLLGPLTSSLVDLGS
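Homogeneous AlphaScreen proximity assay pairing GST-Six1 with His-tagged Eya2 (added as 5X mix: 250 nM and 500 nM) in 50 mM Tris pH 8.0, 300 mM NaCl, 1 mM TCEP. Glutathione donor and nickel acceptor beads; 1 h, 37 °C, dark.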
PKM2 act: increases activity of human pyruvate kinase M2; purified PKM2, Kinase-Glo ATP luminescence, activation; response scale: 0% is enzyme alone, no compound; actives 0.34% (n = 260,000); AID 1631; Potency, µM (highest dose often 57.5 µM), for inactives: at the top dose activation, hits mostly activators; P14618; note: potency is the fitted concentration of half-maximal effect; nearly all actives have a fitted effect of over 55% in size
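ATP formation by purified human PK-M2, quantified via coupled luciferase luminescence after 1 h at room temperature with 0.1 mM ADP and 0.5 mM PEP final.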
Gal4-VP16 FLuc: inhibits Gal4-VP16 luciferase reporter, ROR gamma counter-screen; Drosophila S2 Gal4-VP16 UAS-luciferase, luminescence, 20 h; Potency, µM (titrated, usually from 53.6 µM), for the others: top-dose activity, negative = inhibition, usual class: inhibitors; actives 3.5% (n = 310,000); AID 2546;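 note: Gal4-VP16 expression switched on by copper sulfate through the metallothionein promoter; potency is the fitted concentration of half-maximal effect; nearly all actives have a fitted effect of over 50% in size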
RORgamma inh: blocks mouse ROR gamma transcriptional activity; Drosophila S2 Gal4-RORgamma UAS-luciferase reporter, 20 h; P51450; actives 5.4% (n = 310,000); Potency, µM (highest dose often 53.6 µM), for inactives: at the highest dose activity change, negative = inhibition, actives largely listed as inhibitors; note: potency is the fitted concentration of half-maximal effect; nearly all actives have a fitted effect of over 60% in size
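ROR gamma transcriptional activity was tracked as Gal4-UAS luciferase output in stably transfected Drosophila Schneider cells, with compound added 1 hr before 700 uM copper sulfate induction and a 20 hr ambient-temperature incubation.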
CtBP-E1A inh: inhibitors of CtBP/E1A interaction | AlphaScreen GST-E1A/His-CtBP binding, 1536-well; active compounds read low | activity change, % (no concentration beside the values) | actives 0.49% (n = 340,000) | AID 651724; in the data active = activity change below about -65%; inconclusive = mostly about -30% to -63%
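GST-E1A and His-tagged CtBP (125 nM each as 5X stock) were preincubated with pin-transferred compound for 2 h at 37 °C in the dark, then glutathione donor and nickel acceptor beads were added for 1 h before AlphaScreen reading.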
* marks the source's active call; other numbers are inactive results; ? = inconclusive; . = no result shown; [ ] = dose if it differs, or a comment. Only some compounds are listed: those with a hit (about 5.6% of all), similar ones and a draw of the others. Unless noted, calls come from the whole dose curve; as a rule, active = well fitted curve in the direction sought with a large enough effect; inconclusive = small, poorly fitted or top-dose-only effect, or another doubt; inactive = no such curve, though single readings can be large; an effect the other way counts as inactive or inconclusive. % is set by controls: 0 for no effect and ±100 for the full control effect.

SMILES	Six1-Eya2 inh	PKM2 act	Gal4-VP16 FLuc	RORgamma inh	CtBP-E1A inh
COc1ccc(CCNC(=O)COC(=O)c2cc(S(=O)(=O)N3CCOCC3)ccc2C)cc1OC	-3	.	.	.	8
CC(C)SCc1cc(N2CCCC2)nc(-c2ccccc2)n1	12	-12%	-5%	13µM*	-1
CCN(CC)c1ccc2nc3ccc(N)cc3[n+](-c3ccccc3)c2c1	-78*	.	.	.	-84*
Cn1c(Cl)c(/C=N/OC(=O)c2ccccc2Cl)c2ccccc21	8	3%	-8%	0%	2
COc1ccc(C(=O)N/N=C\c2ccoc2)cc1	6	-11%	1%	-20%	-5
Cc1cc(C(=O)CSc2nc(N)cc(=O)[nH]2)c(C)n1-c1ccc(OC(F)F)cc1	-2	0%	10µM*	-38%	-1
CS(=O)(=O)c1ccc(NC(=O)c2ccc3c(c2)S(=O)(=O)N=C2CCCCCN23)cc1	29	.	.	.	0
Cc1cc(C)cc(OCC(=O)Nc2nc(-c3ccccn3)cs2)c1	-18	.	.	.	-24
COc1ccc(/C=N/n2c(-c3ccc(C)cc3)n[nH]c2=S)cc1OC	-3	10%	-12%	3.2µM*	.
O=C(Nc1nncs1)C(Sc1ccccc1)c1ccccc1 (stereo not drawn)	0	-2%	-24%	11µM*	0
C[C@H]1CN([C@@H](C)CO)C(=O)CCCn2nncc2CO[C@H]1CN(C)S(=O)(=O)c1ccc(Oc2ccccc2)nc1	-6	.	.	.	-5
COc1ccc(N2C(=O)CC(N3CCC(O)(c4cccc(C(F)(F)F)c4)CC3)C2=O)cc1 (stereo not drawn)	-1	-1%	?	2.5µM*	4
Cc1nn(-c2ccccc2)c(C)c1/C=C/C(=O)OCC(=O)Nc1ccc(C(N)=O)cc1	9	.	.	.	.
CCOC(=O)c1c2c3c(c(Cl)ccc3[nH]c1=O)C(=O)c1ccccc1-2	-76*	3%	-16%	33%	-89*
COc1ccccc1NC(=S)NCC1CCC(CNC(=S)Nc2ccccc2OC)CC1 (stereo not drawn)	-13	0%	-11%	-28%	0
COc1ccc(CC(=O)OCN2C(=O)c3ccccc3C2=O)cc1OC	0	-1%	5%	-5%	2
Nc1ccc(CN2CCOCC2)cc1	3	-7%	-9%	-12%	4
COc1ccc(C2CC(c3ccc(Cl)cc3Cl)Nc3nc(N)nn32)cc1 (stereo not drawn)	-12	0%	4.5µM*	5.6µM*	-1
O=C(NC(=S)Nc1cccc(C(F)(F)F)c1)c1csnn1	-12	-8%	?	?	-10
Cc1cc[n+]2n1CC(O)C2 (stereo not drawn)	4	-11%	-5%	-2%	2
O=C(NC(=S)Nc1ccccc1Br)c1ccco1	-5	3%	?	?	-14
S=c1nc[nH]c2c1sc1nc(-c3ccccc3)c3c(c12)CCCC3	10	5%	10µM*	16µM*	.
N#CC1=C(S)N(c2ccccc2)C(c2ccco2)NC1=O (stereo not drawn)	-2	-26%	-4%	25%	3
COc1ccc(C2CC(c3ccc(Cl)cc3)Nc3nc(NC(=O)c4ccco4)nn32)cc1 (stereo not drawn)	-4	-22%	0.16µM*	0.71µM*	7
CNC(=O)c1nnsc1S(=O)(=O)c1ccc(Cl)cc1	-11	.	0.4µM*	0.56µM*	-8
SMILES	Six1-Eya2 inh	PKM2 act	Gal4-VP16 FLuc	RORgamma inh	CtBP-E1A inh
Cc1ccc(S(=O)(=O)NCC(=O)OCc2nnc(-c3ccccc3)o2)cc1	-2	-4%	-16%	-21%	-1
CCC1(CC)C(=O)C2=C3C1[C@H](C(=O)OC)CC(C(=O)OC)C[C@H]3[C@H]1C(=O)N(C)C(=O)[C@H]1[C@H]2C (stereo partly drawn)	.	.	4%	-15%	.
Cc1ccc2c(c1)c1c3n2CCN(C(=O)CCl)C3CCC1 (stereo not drawn)	-7	5%	11µM*	2.5µM*	4
O=C(N/N=C/c1ccc(-c2cccc([N+](=O)[O-])c2)o1)c1ccc([N+](=O)[O-])cc1	-18	6%	5µM*	2.5µM*	8
C=CCNC(=S)NNC(=O)COc1ccc(Br)cc1	3	7%	3.5µM*	5µM*	-3
Clc1ccccc1-c1nnc(-c2cccnc2)o1	1	0%	-5%	1%	.
Cn1cc(CN(CCCN2CCOCC2)C(=S)Nc2cccc(Cl)c2)c2ccccc21	-12	1%	?	?	-14
Fc1ccc(-c2n[nH]c(=S)c3ccccc23)cc1	-2	0%	16µM*	7.1µM*	1
Cc1ccc(/C=N/NC(=O)c2cccnc2)s1	0	2%	-81%	18µM*	-2
CCCCC(=O)NC(=S)Nc1cccc(NC(=O)CC)c1	-7	-2%	-5%	?	-9
Cc1ccsc1/C=C1\Oc2cc(OCC(=O)c3ccccc3)ccc2C1=O	-5	4%	?	16µM*	-2
COc1ccccc1NC(=O)C(=O)N/N=C/c1ccc([N+](=O)[O-])s1	5	2%	5%[10 µM]	15%	-7
COc1cc(/C=N/n2c(C3CCCCC3)n[nH]c2=S)cc(OC)c1O	5	.	-4%	-31%	-4
CCOC(=O)c1c(C)oc2c1c(C=NCc1ccccn1)c(O)c1ccccc12	-75*	8%	?	6.3µM*	-1
Cc1ccc(N(C(=O)CNC(=O)c2ccco2)C(C(=O)NC2CCCC2)c2cccnc2)c(C)c1 (stereo not drawn)	-1	.	-10%	5%	-1
Cc1[nH]n(-c2ccccc2)c(=O)c1N=Nc1cccc(C(=O)O)c1	-4	-6%	2.8µM*	?	-6
S=C(Nc1cccc2ccccc12)NC1CCCCC1	-15	-2%	10µM*	2µM*	-13
O=C(NNC(=S)Nc1ccccc1C(F)(F)F)C1CC1	0	4%	6%	20µM*	8
COc1cccc(/C=N/NC(=O)c2cc3c(OC)cccc3[nH]2)c1O	-29	?	2.2µM*	0.79µM*	-24
CCOC(=O)C1=C(C)C(c2ccccc2OC)NC(=S)N1 (stereo not drawn)	-3	-2%	0%	2.8µM*	9
O=C(CCNC(=O)c1ccc([N+](=O)[O-])cc1)Nc1ccc(F)cc1F	2	.	7%	-32%	8
C=CCNC(=S)/N=c1/ccccn1CC	7	0%	-2%	10µM*	4
C=CCOc1cccc(C(=O)N2CCCC(Nc3ccc4c(c3)OCCO4)C2)c1 (stereo not drawn)	-20	0%	14%	?	-3
O=C1c2ccccc2C(=O)c2c(Nc3ccc(CCO)cc3)ccc(O)c21	-83*	-13%	?	-13%	.
CCCC(=O)Nc1ccc(C=C(C(C)=O)C(C)=O)cc1	-4	3%	4%	12%	11
CSc1nc(N)nc(SCC(=O)C(C)(C)C)c1C#N	-5	1%	18%	43%	-6
CC(C)(C)c1ccc(NC(=O)COc2ccc(-n3ccnc3)cc2)cc1	-21	-3%	-13%	10µM*	-12

Bioassay records (PubChem)
